Measurements as given in the supplement of paper PMC4022240.
± gives the standard deviation.

Experiments:
Test in all cases: peptide microarray binding signal (635 nm), min-max normalized on array (fraction of array maximum); higher = stronger binding
Conditions in all cases: peptide region: H4 16-28
[1] = target: T1, HaloTag-ATRX ADD domain (163-292)
T1 chain: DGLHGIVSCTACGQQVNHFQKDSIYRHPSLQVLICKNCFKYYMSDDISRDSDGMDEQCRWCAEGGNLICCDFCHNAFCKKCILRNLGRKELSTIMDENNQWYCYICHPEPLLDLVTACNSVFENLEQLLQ
How it was run: (§1)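 Histone 13-mer peptide–cellulose conjugates were printed in triplicate on nitrocellulose with a Cy3 tracer, then blocked overnight at 4°C. Arrays were probed for 1 h at 4°C with biotin-labelled HaloTag reader fusions (10 nM to 1 μM) plus streptavidin-Alexa Fluor 647, or with rabbit histone antibodies (1:10,000 to 1:2,000) plus anti-rabbit Alexa 647. An Axon GenePix 4000B scanned 635 nm for signal and 532 nm for misprints. Binding signal is the triplicate-spot mean intensity, min-max scaled per library.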

[2] = target: HaloTag-ING2 PHD (mouse Ing2 200-280)
How it was run: as §1

[3] = target: anti-H3K4me3 antibody ab8580
How it was run: as §1

[4] = target: anti-H3K9me3 antibody ab8898
How it was run: as §1

[5] = peptide modifications: H4R19cit H4K20me1, binder concentration: 1:2,000 dilution
[6] = peptide modifications: H4R19cit H4K20me1, binder concentration: 1:10,000 dilution
[7] = peptide modifications: H4R19me1 H4K20me3, binder concentration: 1:2,000 dilution
[8] = peptide modifications: H4R19me1 H4K20me3, binder concentration: 1:10,000 dilution
[9] = peptide modifications: H4K20me2, binder concentration: 1:2,000 dilution
[10] = peptide modifications: H4R19me2a H4K20me3, binder concentration: 1:2,000 dilution
[11] = peptide modifications: H4R19me2a H4K20me3, binder concentration: 1:10,000 dilution
[12] = peptide modifications: H4K20ac, binder concentration: 1:2,000 dilution
[13] = peptide modifications: H4R19me1 H4K20me2, binder concentration: 1:2,000 dilution
[14] = peptide modifications: H4R19me1 H4K20me2, binder concentration: 1:10,000 dilution
[15] = peptide modifications: H4R19me2a H4K20me1, binder concentration: 1:2,000 dilution
[16] = peptide modifications: H4R19me2a H4K20me1, binder concentration: 1:10,000 dilution
[17] = peptide modifications: H4R19me1 H4K20ac, binder concentration: 1:2,000 dilution
[18] = peptide modifications: H4R19me1 H4K20ac, binder concentration: 1:10,000 dilution
[19] = peptide modifications: H4R19me2s H4K20me1, binder concentration: 1:2,000 dilution
[20] = peptide modifications: H4R19me2s H4K20me1, binder concentration: 1:10,000 dilution
[21] = peptide modifications: H4R19me2a, binder concentration: 1:2,000 dilution
[22] = peptide modifications: H4R19cit H4K20me2, binder concentration: 1:2,000 dilution
[23] = peptide modifications: H4R19cit H4K20me2, binder concentration: 1:10,000 dilution
[24] = peptide modifications: H4R19me1, binder concentration: 1:2,000 dilution

B1: H4 16-28 K R H Rcit Kme V L R D N I Q G (peptide)
chain: KRHRKVLRDNIQG
peptide microarray binding signal ([1]; peptide modifications: H4R19cit H4K20me1, binder concentration: 50 nM): 0.00693 ± 7.8e-05
peptide microarray binding signal ([1]; peptide modifications: H4R19cit H4K20me1, binder concentration: 500 nM): 0.00933 ± 0.00036
peptide microarray binding signal ([2]; peptide modifications: H4R19cit H4K20me1, binder concentration: 10 nM): 0.0107 ± 0.00018
peptide microarray binding signal ([2]; peptide modifications: H4R19cit H4K20me1, binder concentration: 100 nM): 0.0139 ± 0.00037
peptide microarray binding signal [3, 5]: 0.00145 ± 4.8e-05
peptide microarray binding signal [3, 6]: 0.002853 ± 2.4e-05
peptide microarray binding signal [4, 5]: 0.000785 ± 4.4e-05
peptide microarray binding signal [4, 6]: 0.002479 ± 2.2e-05

B2: H4 16-28 K R H Rme Kme3 V L R D N I Q G (peptide)
chain: KRHRKVLRDNIQG
peptide microarray binding signal ([1]; peptide modifications: H4R19me1 H4K20me3, binder concentration: 50 nM): 0.0047 ± 0.00026
peptide microarray binding signal ([1]; peptide modifications: H4R19me1 H4K20me3, binder concentration: 500 nM): 0.00638 ± 0.00038
peptide microarray binding signal ([2]; peptide modifications: H4R19me1 H4K20me3, binder concentration: 10 nM): 0.0104 ± 0.00011
peptide microarray binding signal ([2]; peptide modifications: H4R19me1 H4K20me3, binder concentration: 100 nM): 0.0129 ± 0.00048
peptide microarray binding signal [3, 7]: 0.00636 ± 0.00079
peptide microarray binding signal [3, 8]: 0.00867 ± 0.00021
peptide microarray binding signal [4, 7]: 0.0157 ± 0.0041
peptide microarray binding signal [4, 8]: 0.00871 ± 0.00013

B3: H4 16-28 K R H R Kme2 V L R D N I Q G (peptide)
chain: KRHRKVLRDNIQG
peptide microarray binding signal ([1]; peptide modifications: H4K20me2, binder concentration: 500 nM): 0
peptide microarray binding signal ([2]; peptide modifications: H4K20me2, binder concentration: 100 nM): 0.000142 ± 1.7e-06
peptide microarray binding signal [3, 9]: 5.66e-05 ± 1.1e-06
peptide microarray binding signal [4, 9]: 1.51e-05 ± 1.7e-07

B4: H4 16-28 K R H Rme2a Kme3 V L R D N I Q G (peptide)
chain: KRHRKVLRDNIQG
peptide microarray binding signal ([1]; peptide modifications: H4R19me2a H4K20me3, binder concentration: 50 nM): 0.0152 ± 0.00067
peptide microarray binding signal ([1]; peptide modifications: H4R19me2a H4K20me3, binder concentration: 500 nM): 0.0166 ± 0.00049
peptide microarray binding signal ([2]; peptide modifications: H4R19me2a H4K20me3, binder concentration: 10 nM): 0.0209 ± 0.00068
peptide microarray binding signal ([2]; peptide modifications: H4R19me2a H4K20me3, binder concentration: 100 nM): 0.0392 ± 0.009
peptide microarray binding signal [3, 10]: 0.0145 ± 0.0019
peptide microarray binding signal [3, 11]: 0.00981 ± 0.00045
peptide microarray binding signal [4, 10]: 0.0143 ± 0.0024
peptide microarray binding signal [4, 11]: 0.0104 ± 0.00022

B5: H4 16-28 K R H R Kac V L R D N I Q G (peptide)
chain: KRHRKVLRDNIQG
peptide microarray binding signal ([1]; peptide modifications: H4K20ac, binder concentration: 500 nM): 0.000524 ± 1.1e-05
peptide microarray binding signal ([2]; peptide modifications: H4K20ac, binder concentration: 100 nM): 0.000354 ± 4.1e-06
peptide microarray binding signal [3, 12]: 0.000529 ± 9.8e-05
peptide microarray binding signal [4, 12]: 3.02e-05 ± 3.4e-07

B6: H4 16-28 K R H Rme Kme2 V L R D N I Q G (peptide)
chain: KRHRKVLRDNIQG
peptide microarray binding signal ([1]; peptide modifications: H4R19me1 H4K20me2, binder concentration: 50 nM): 0.00404 ± 8.4e-05
peptide microarray binding signal ([1]; peptide modifications: H4R19me1 H4K20me2, binder concentration: 500 nM): 0.00943 ± 0.001
peptide microarray binding signal ([2]; peptide modifications: H4R19me1 H4K20me2, binder concentration: 10 nM): 0.00847 ± 0.00051
peptide microarray binding signal ([2]; peptide modifications: H4R19me1 H4K20me2, binder concentration: 100 nM): 0.0223 ± 0.0015
peptide microarray binding signal [3, 13]: 0.00219 ± 0.0001
peptide microarray binding signal [3, 14]: 0.002 ± 4.9e-05
peptide microarray binding signal [4, 13]: 0.00116 ± 9e-05
peptide microarray binding signal [4, 14]: 0.00254 ± 0.00041

B7: H4 16-28 K R H Rme2a Kme V L R D N I Q G (peptide)
chain: KRHRKVLRDNIQG
peptide microarray binding signal ([1]; peptide modifications: H4R19me2a H4K20me1, binder concentration: 50 nM): 0.00382 ± 5.3e-05
peptide microarray binding signal ([1]; peptide modifications: H4R19me2a H4K20me1, binder concentration: 500 nM): 0.008 ± 0.00032
peptide microarray binding signal ([2]; peptide modifications: H4R19me2a H4K20me1, binder concentration: 10 nM): 0.00782 ± 0.00021
peptide microarray binding signal ([2]; peptide modifications: H4R19me2a H4K20me1, binder concentration: 100 nM): 0.0127 ± 0.0032
peptide microarray binding signal [3, 15]: 0.0308 ± 0.032
peptide microarray binding signal [3, 16]: 0.00188 ± 8.8e-05
peptide microarray binding signal [4, 15]: 0.000966 ± 4.1e-05
peptide microarray binding signal [4, 16]: 0.0015 ± 4.4e-05

B8: H4 16-28 K R H Rme Kac V L R D N I Q G (peptide)
chain: KRHRKVLRDNIQG
peptide microarray binding signal ([1]; peptide modifications: H4R19me1 H4K20ac, binder concentration: 50 nM): 0.00448 ± 0.00018
peptide microarray binding signal ([1]; peptide modifications: H4R19me1 H4K20ac, binder concentration: 500 nM): 0.00967 ± 0.0016
peptide microarray binding signal ([2]; peptide modifications: H4R19me1 H4K20ac, binder concentration: 10 nM): 0.00627 ± 0.00047
peptide microarray binding signal ([2]; peptide modifications: H4R19me1 H4K20ac, binder concentration: 100 nM): 0.00609 ± 0.00066
peptide microarray binding signal [3, 17]: 0.00468 ± 0.0037
peptide microarray binding signal [3, 18]: 0.00137 ± 1.3e-05
peptide microarray binding signal [4, 17]: 0.000287 ± 2.9e-06
peptide microarray binding signal [4, 18]: 0.001557 ± 1.5e-05

B9: H4 16-28 K R H Rme2s Kme V L R D N I Q G (peptide)
chain: KRHRKVLRDNIQG
peptide microarray binding signal ([1]; peptide modifications: H4R19me2s H4K20me1, binder concentration: 50 nM): 0.00379 ± 5.5e-05
peptide microarray binding signal ([1]; peptide modifications: H4R19me2s H4K20me1, binder concentration: 500 nM): 0.00586 ± 0.00025
peptide microarray binding signal ([2]; peptide modifications: H4R19me2s H4K20me1, binder concentration: 10 nM): 0.0101 ± 0.00023
peptide microarray binding signal ([2]; peptide modifications: H4R19me2s H4K20me1, binder concentration: 100 nM): 0.0192 ± 0.00073
peptide microarray binding signal [3, 19]: 0.0013 ± 1.8e-05
peptide microarray binding signal [3, 20]: 0.002568 ± 2.3e-05
peptide microarray binding signal [4, 19]: 0.000831 ± 4.3e-05
peptide microarray binding signal [4, 20]: 0.001614 ± 1.6e-05

B10: H4 16-28 K R H Rme2a K V L R D N I Q G (peptide)
chain: KRHRKVLRDNIQG
peptide microarray binding signal ([1]; peptide modifications: H4R19me2a, binder concentration: 500 nM): 4.76e-05 ± 5.2e-07
peptide microarray binding signal ([2]; peptide modifications: H4R19me2a, binder concentration: 100 nM): 0.000213 ± 2.5e-06
peptide microarray binding signal [3, 21]: 5.66e-05
peptide microarray binding signal [4, 21]: 1.51e-05 ± 1.7e-07

B11: H4 16-28 K R H Rcit Kme2 V L R D N I Q G (peptide)
chain: KRHRKVLRDNIQG
peptide microarray binding signal ([1]; peptide modifications: H4R19cit H4K20me2, binder concentration: 50 nM): 0.00351 ± 7.6e-05
peptide microarray binding signal ([1]; peptide modifications: H4R19cit H4K20me2, binder concentration: 500 nM): 0.007572 ± 7.1e-05
peptide microarray binding signal ([2]; peptide modifications: H4R19cit H4K20me2, binder concentration: 10 nM): 0.00812 ± 0.00016
peptide microarray binding signal ([2]; peptide modifications: H4R19cit H4K20me2, binder concentration: 100 nM): 0.0181 ± 0.00075
peptide microarray binding signal [3, 22]: 0.0008306 ± 7.4e-06
peptide microarray binding signal [3, 23]: 0.0016
peptide microarray binding signal [4, 22]: 0.000483 ± 9.2e-06
peptide microarray binding signal [4, 23]: 0.001211 ± 1.2e-05

B12: H4 16-28 K R H Rme K V L R D N I Q G (peptide)
chain: KRHRKVLRDNIQG
peptide microarray binding signal ([1]; peptide modifications: H4R19me1, binder concentration: 500 nM): 9.52e-05 ± 1e-06
peptide microarray binding signal ([2]; peptide modifications: H4R19me1, binder concentration: 100 nM): 0.000425 ± 4.9e-06
peptide microarray binding signal [3, 24]: 0.000113 ± 2.2e-06
peptide microarray binding signal [4, 24]: 1.51e-05 ± 1.7e-07
